Compounds with a hit are over-represented: about 2.4% of the library has one in this group of screens.
S1P4 antag = S1P4 receptor antagonists, primary screen, cell-based | Sphingosine 1-phosphate receptor 4 (Homo sapiens), O95977 | S1P4-expressing cells, antagonist mode, reporter read-out | inhibition, % at 4.98 µM | actives 0.26% (n = 220,000) | AID 1510, 2009; in the data active = inhibition above about 29%
S1P3 antagonist = S1P3 receptor antagonists, primary screen, cell-based. Sphingosine 1-phosphate receptor 3 (Homo sapiens), Q99500. CHO S1P3 NFAT-BLA reporter, FRET fluorescence, antagonist mode. inhibition, % at 4.98 µM. actives 0.27% (n = 170,000). AID 485, 2006;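 active = inhibition above the plate cutoff, the mean inhibition of test wells on that plate plus 3 SD, cut at about 28% in these data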;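 also: cells challenged with S1P at its EC80 of 0.8 µM; blue over green emission ratio from cleaved BLA substrate after 4 h stimulation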
Target sequence (Q99500 whole entry, looked up): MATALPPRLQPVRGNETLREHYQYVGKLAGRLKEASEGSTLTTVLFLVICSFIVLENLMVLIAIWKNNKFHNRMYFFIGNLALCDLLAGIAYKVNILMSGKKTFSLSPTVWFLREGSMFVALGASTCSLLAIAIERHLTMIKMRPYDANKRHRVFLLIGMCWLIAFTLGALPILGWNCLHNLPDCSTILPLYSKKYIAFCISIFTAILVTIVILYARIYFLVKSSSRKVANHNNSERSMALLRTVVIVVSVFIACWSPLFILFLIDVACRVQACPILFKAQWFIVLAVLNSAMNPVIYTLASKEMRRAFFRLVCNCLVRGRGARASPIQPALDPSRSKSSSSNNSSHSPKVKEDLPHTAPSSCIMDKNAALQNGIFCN
INS promoter inh = inhibitors of insulin promoter-driven GFP, primary screen, imaging, TRM-6 cells (human fetal islet line), eGFP reporter, cell count; inhibition, % at 2 µM; AID 1273, 2008; reporter expression induced with tamoxifen; actives 0.9% (n = 130,000);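 active = inhibition above the mean plus 3 SD, with well images judged a real hit on visual review, cut at about 60% in these data, passing the limit was not always enough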
EP2 antag = human EP2 receptor antagonists, primary screen, TR-FRET cAMP, C6 glioma cells. Prostaglandin E2 receptor EP2 subtype (Homo sapiens), P43116. C6 glioma cells expressing human EP2; cells stimulated with saturating PGE2. inhibition, % at 25 µM. actives 0.52% (n = 260,000). AID 1422, 2008;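 active = percent inhibition above 40 after rounding to a whole number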;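 also: rat C6 glioma host cells with rolipram phosphodiesterase inhibitor present; the protocol text gives 20 µM as final concentration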
EP2 mod = EP2 receptor modulators, cAMP readout, primary screen, cell-based, HTRF cAMP, PGE2 stimulation | Prostaglandin E2 receptor EP2 subtype (Homo sapiens), P43116 | EP2-expressing cells, cAMP HTRF FRET, PGE2 co-stimulation | induction, % at 25 µM | actives 0.83% (n = 260,000);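 active = compounds whose cAMP rise, as percent of the full-agonist control response, exceeds 60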;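 also: rat C6 glioma line stably carrying human EP2 under a CMV promoter; the protocol text gives 20 µM as final concentration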
S1P4 ag = S1P4 receptor agonists, primary screen, cell-based. activation, % at 4.98 µM. AID 1509, 2009. Sphingosine 1-phosphate receptor 4 (Homo sapiens), O95977. actives 0.35% (n = 220,000). S1P4-expressing cell line, agonist reporter assay; in the data active = activation above about 11%
Numbers stand for hits; - = inactive; . = not tested or not shown; ! = repeats disagree.

SMILES | S1P4 antag | S1P3 antagonist | INS promoter inh | EP2 antag | EP2 mod | S1P4 ag
CCCC(=O)N1N=C(c2ccccc2)CC1c1cn(C)c2ccccc12 (stereo unspecified) | - | - | - | - | - | -
CCOC(=O)c1c(NC(=O)CSc2nnnn2C)sc(C)c1C | - | - | - | - | - | -
CCOC(=O)c1sc2nc(N3CCOCC3)c3c(c2c1N)CCCC3 | - | - | - | - | - | -
CCOC(=O)n1c(=O)n(Cc2cccc(C)c2)c2ccccc21 | - | - | - | - | 64.5 | -
O=C(O)c1cccc(CSc2nc(-c3ccc(Cl)cc3)cc(C(F)(F)F)n2)c1 | - | . | . | - | 64 | -
N#CC1=C(N)Oc2n[nH]c(-c3cccs3)c2C1c1ccncc1 (stereo unspecified) | - | - | - | - | - | -
Cn1c(SCC(=O)Nc2ccc(Cl)c(C(F)(F)F)c2)nc2ccccc2c1=O | . | . | . | - | - | .
C=CCNc1nc(Nc2ccc(OC)cc2)nc(OCC)n1 | - | . | . | - | 61.9! | -
O=C(O)CSc1ncnc2c1sc1nc(-c3ccccc3)c3c(c12)CCC3 | - | - | . | - | 70.4 | -
Cc1c(Cl)cc(C(C)(C)C)c(O)c1Cc1c(C)c(Cl)cc(C(C)(C)C)c1O | . | . | . | 47.3 | - | .
COc1ccc(NC(=O)/C(Cl)=C(/Cl)S(=O)Cc2ccccc2Cl)cn1 (stereo unspecified) | 102 | 47 | - | 52 | - | -
CC(C)Nc1nc(NC(C)C)nc(N(C)C#N)n1 | - | - | 77 | - | - | -
CC(C)[C@H](Cn1nc(-c2cccs2)ccc1=O)NC(=O)c1cc2ccccc2oc1=O | . | . | . | - | - | .
CC(C)COC(=O)CNc1n[nH]c(=S)[nH]c1=O | - | . | - | 133.3 | - | -
CC(NC(=O)c1ccncc1)c1nc(-c2cccnc2)n[nH]1 (stereo unspecified) | . | . | . | - | - | .
CN1CCN(Cc2cc(CN(C)CC3CCN(C)C3)ccc2O)CC1 (stereo unspecified) | . | . | . | - | - | .
CC(C)(C)C(=O)NCCn1nc(-c2cccs2)ccc1=O | . | . | . | . | - | .
NC(=O)CNc1n[nH]c(=S)[nH]c1=O | - | - | . | - | - | -
CCOc1cc(C)c(C(C)C)cc1S(=O)(=O)n1ccc(C)n1 | - | - | 81.8 | - | - | -
CCOC(=O)CSC1=Nc2ccccc2C2=NC(CC(=O)NCc3ccc(OC)cc3)C(=O)N12 (stereo unspecified) | - | - | - | - | - | -
O=C(NC1CC2(CCCC2)Oc2ccccc21)C1CCN(C(=O)Cc2ccccc2)CC1 (stereo unspecified) | . | . | . | . | - | .
O=C(N=c1ccn(-c2nc3ccccc3nc2NS(=O)(=O)c2ccccc2)cc1)c1cccs1 | - | - | - | 49.0 | - | -
Nc1c(-c2cccc([N+](=O)[O-])c2)nc2ccccn12 | - | - | 68.8 | - | - | -
O=C(O)CCCN1C(=O)/C(=C/C=C/c2ccco2)SC1=S | - | - | . | - | 74 | -
C[C@H](Oc1ccc(Oc2cnc3ccc(Cl)cc3n2)cc1)C(=O)O | . | . | . | 46.3 | - | .
SMILES | S1P4 antag | S1P3 antagonist | INS promoter inh | EP2 antag | EP2 mod | S1P4 ag
c1ccc(-c2nc(N3CCCCC3)nc3ccccc23)cc1 | - | . | - | - | - | -
c1ccc(-c2nc3ccccc3c3nc4ccccc4n23)cc1 | - | - | . | - | 64.3 | -
CN1CCN(CCCBr)CC1 | . | . | . | 41.0 | - | .
COc1cc(/C=C(\C#N)C(=O)NCC2CCCO2)ccc1OC(C)C (stereo unspecified) | - | - | 70.3 | - | - | -
Cc1cccc(Nc2nc(N)nc(CN3CCC(C)CC3)n2)c1C | - | - | 100.0 | - | - | -
C/C=C/C(=O)N1c2ccccc2C(C)=CC1(C)C | - | - | - | - | 61.3! | -
COc1ccc(-c2cc(-c3cccs3)nc3sc(C#N)c(N)c23)cc1 | - | - | - | - | - | -
CS(=O)(=O)N1CCc2cc(C(N)=O)ccc21 | . | . | . | - | - | .
CCCC(=O)Nc1nc(-c2ccc(C)c(C)c2)cs1 | . | . | . | - | - | .
CCN(CC)c1ccc(/C=N/NC(=S)NCc2ccco2)cc1 | - | - | 100.0 | - | - | -
COC(=O)CN1N=C(c2ccccc2)Cn2c(cc3sccc32)C1=O | . | . | . | . | - | .
CC(=O)C1=C(C)Nc2ncnn2C1c1ccc(Cl)cc1 (stereo unspecified) | - | 80.8 | - | - | - | -
CC(CCc1ccccc1)NC(=O)c1cccnc1 (stereo unspecified) | - | - | - | - | - | -
CCOCCCn1c(=NC(C)=O)c(C(=O)OCC)cc2c(=O)n3ccccc3nc21 | - | - | - | - | - | -
Cc1cccc(NS(=O)(=O)c2cccs2)n1 | - | - | - | - | - | -
CCc1ccccc1NC(=S)N(Cc1ccco1)Cc1cc2c(C)ccc(C)c2[nH]c1=O | . | . | . | - | - | .
COc1cc(/C=c2\sc3n(c2=O)CCCN=3)ccc1O | - | . | - | - | - | -
COc1ccc(OCCOc2ccc(C)nc2[N+](=O)[O-])cc1 | - | - | - | - | - | -
O=C(NCc1cccs1)C12CC3CC(CC(C3)C1)C2 | - | - | 81.8 | - | - | -
Cn1c(C2CCCCC2)nc2c1c(=O)[nH]c(=O)n2Cc1ccccc1 | - | - | . | - | 64.7 | -
Cc1cc(=O)[nH]c2cc(=O)n(-c3ccccc3)n12 | . | . | . | - | - | .
Cc1ccc2c(c1)C(=O)CC1(CCN(S(C)(=O)=O)CC1)O2 | . | . | . | - | - | .
COc1cc(NS(=O)(=O)c2ccc(NC(=S)NC(=O)c3sc4ccccc4c3Cl)cc2)ncn1 | - | - | . | 52 | - | -
CCOc1ccc2[nH]c(=O)c(C(c3nnnn3Cc3ccc(F)cc3)N3CCN(C)CC3)cc2c1 (stereo unspecified) | . | . | . | - | - | .
COc1cc(OC)cc(C2C(C#N)=C(N)Oc3n[nH]c(-c4cccs4)c32)c1 (stereo unspecified) | . | . | . | - | - | .
SMILES | S1P4 antag | S1P3 antagonist | INS promoter inh | EP2 antag | EP2 mod | S1P4 ag
CCOC(=O)c1c(NC(=S)Nc2ccccc2)sc2c1CCCCC2 | - | . | - | 52.4 | - | -
c1ccc(CSc2nnc3c4ccccc4c4ccccc4c3n2)cc1 | - | - | . | 55! | - | -
Cc1cccc(C)c1-n1c(SCC(=O)N2CC(=O)Nc3ccccc32)nc2ccccc2c1=O | - | - | . | - | - | -
CCN(CC)S(=O)(=O)c1ccc(C(=O)C(C#N)c2ccccn2)cc1 (stereo unspecified) | - | . | 73 | - | - | -
Cc1ccc(O)c(C2=Nc3ccccc3N=C(c3ccco3)C2)c1 | - | . | - | - | 63.0 | -
CCOc1ccccc1NC(=O)CSc1nc(-c2ccccc2)nc2ccccc12 | . | . | . | - | 60.8 | .
COC(=O)c1n[nH]nc1-c1ccccc1 | - | - | - | - | - | -

From PubChem BioAssay
